From PubChem BioAssay AID1303 (The Scripps Research Institute Molecular Screening Center, 2008) come the findings set out here.

Molecules are shown by their SMILES. The list shows a part of the results. Activity calls are given as the source filed them.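 How the source made its calls: active means inhibition above the mean of solvent-only control wells plus 3 SD of those wells (cut at about 15% in these data); inactive means the rest.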

This assay in a line: NF-kB reporter inhibitors, TNF-alpha stimulated, counter-screen for STAT1 inhibitor project, cell-based, HEK293T, luciferase luminescence (AID 1303).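 Further: 0% = DMSO with TNF-alpha and 100% = MG-132 control with TNF-alpha.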 The settings on record: TNF-alpha induced, at 5.7 µM, stronger effect = higher value.
On to `O=C(CCl)N(Cc1cccc([N+](=O)[O-])c1)c1cccc(Cl)c1`, for which the inhibition was 37.9% (active).
Take `CCOC(=O)C(=CNc1cccc(C)n1)C(=O)OCC`: the inhibition is -2.27% (inactive).
As for `COc1ccc(C(=O)Nc2ccccc2C(=O)N/N=C/c2ccccc2OC)cc1`, the figure is 10.2% (inactive).
Then `C[C@@H]1C[C@@H]2O[C@H]2/C=C\C=C\C(=O)Cc2c(Cl)c(O)cc(O)c2C(=O)O1`, with 54.9% (active); and `CCOC(=O)N1CCN(C(=O)CSc2nnc(-c3c[nH]c4ccccc34)n2CCOC)CC1`, with 3.03% (inactive); and `CCOC(=O)N1CCN(C(=O)C2CCN(c3ncnc4c3sc3cccc(F)c34)CC2)CC1`, with 20.1% (active).
As for `COC(=O)C1=CN(Cc2ccc(OC)c(OC)c2)C=C(C(=O)OC)C1c1cccs1`, the figure is -1.6% (inactive); as for `NS(=O)(=O)c1cccc(NC(=O)CSc2nc3ccccc3n2-c2ccccc2)c1`, 1.57% (inactive).
With `COc1ccc(C2CC(c3cccs3)=NN2c2nc(C)c(C(C)=O)s2)cc1OC` (stereo not given), the inhibition was 1.4% (inactive).
Take `Cc1ccc(C2=Nc3c(ccc4ccccc34)C(c3ccncc3)=NN2)cc1`: the inhibition was 4.77% (inactive).
